The campaign covered roughly 96,000 compounds. About 19,000 (20%) were called active.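 The calls were made as follows: active = blocking of liver enzyme CYP2C9 beyond about 50% at 5 µM (limit read from the data); inactive = the rest.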 Not all results are given here.

In the assay the target is Cytochrome P450 2C9 (Homo sapiens) (UniProt P11712). The assay is described as follows: blockers of cytochrome P450 2C9 activity – biochemical, luminescence, ADME assay, primary screen (AID 777). As to conditions: CYP2C9 Supersomes, luciferin-H conversion, at 5 µM, hits give high values.
Cytochrome P450 2C9 (Homo sapiens), sequence (P11712 whole entry, looked up): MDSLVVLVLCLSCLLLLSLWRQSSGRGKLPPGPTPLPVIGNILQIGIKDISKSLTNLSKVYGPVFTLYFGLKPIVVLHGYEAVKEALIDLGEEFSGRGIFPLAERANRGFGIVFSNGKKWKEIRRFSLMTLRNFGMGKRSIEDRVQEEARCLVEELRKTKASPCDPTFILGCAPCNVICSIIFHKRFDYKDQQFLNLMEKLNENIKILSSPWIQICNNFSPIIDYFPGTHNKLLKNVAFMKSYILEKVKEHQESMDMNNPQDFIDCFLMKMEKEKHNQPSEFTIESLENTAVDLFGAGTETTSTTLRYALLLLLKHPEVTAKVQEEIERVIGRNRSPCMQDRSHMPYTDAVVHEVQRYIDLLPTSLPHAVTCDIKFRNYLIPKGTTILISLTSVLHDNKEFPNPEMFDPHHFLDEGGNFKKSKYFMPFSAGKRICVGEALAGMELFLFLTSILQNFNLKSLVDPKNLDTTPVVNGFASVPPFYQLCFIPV
For `N#Cc1ccc(-c2ccc(F)cc2)nc1Sc1ccccc1`, the inhibition is 13.2% (inactive).

For the compound `CCn1cc(C(=O)NCc2ccc3c(c2)OCO3)c2cc(OC)c(OC)cc2c1=O`, the inhibition is 31.5% (inactive). As for `O=C(O)c1ccc(NC(=O)C2CCCCC2)cc1`, the inhibition was -25.8% (inactive).

As to `CCOc1cc(/C=N/O)cc(Br)c1OC`, the inhibition is 17.9% (inactive).

With `O=C(Cn1nc(Cc2cccnc2)c2ccccc2c1=O)NCC1CCCO1` (stereo unspecified), the inhibition is 21.3% (inactive). The same measure for `O=S(=O)(N1CCOCC1)N1CCN(c2ccccc2F)CC1`: 17.2% (inactive); for `CC(Oc1ccc2ccccc2c1)C(=O)NNC(=S)NC(=O)c1ccco1` (stereo unspecified): 85.3% (active); for `NC(=O)C1(N2CCCCC2)CCN(C(=S)Nc2ccc(Cl)cc2)CC1`: 20.5% (inactive). Take `Cc1ccc(NC(=S)N/N=C2/CCCc3c(C)cc(C)cc32)cc1`: the inhibition is 59.7% (active). As to `Cc1ccc(Cn2nnc3c(=O)n(CC(=O)N4CCCCC4)cnc32)cc1`, the inhibition is -4.1% (inactive). On to `Cn1c(SCC(=O)Nc2cccc(O)c2)nnc1-c1ccc(S(=O)(=O)N2CCOCC2)cc1`, for which the inhibition was 7.5% (inactive).

Turning to `Cn1nnnc1SCC(=O)N1CCN(Cc2ccccc2)CC1`, the inhibition is 1.6% (inactive). In the case of `Cn1c(-c2sc3cc(C(F)(F)F)cnc3c2-c2ccccc2)n[nH]c1=S`, the inhibition was 51.7% (active). As for `COc1ccc2[nH]c(=O)c(CN(Cc3nnnn3CCc3ccccc3)CC3CCCO3)cc2c1` (stereo unspecified), the inhibition is 68% (active).

With `COc1ccc(CCNC(=O)C2CCN(c3nn4c(=O)cc(C)nc4s3)CC2)cc1OC`, the inhibition was -11.8% (inactive). On to `Cc1ccc(OCC(=O)N/N=C/c2ccncc2)cc1`, for which the inhibition is 86.7% (active).

`COc1ccc(-c2noc(COc3ccc(Cl)c(C)c3)n2)cc1`: the inhibition is 11.2% (inactive). The same measure for `C=CCN1C(=O)C(Cc2cccc(Cl)c2)S/C1=N/N=C/c1ccco1` (stereo unspecified): -2.7% (inactive); for `Cc1nc2nc3c(cn2n1)C(=O)CC(c1ccccc1)C3` (stereo unspecified): 65.6% (active).

With `O=C(CN1CCOCC1)Nc1cc(Cl)ccc1Cl`, the inhibition was -138% (inactive). As to `CCCc1nc(SCC(=O)Nc2ccccc2OC)c2c(=O)n(C)c(=O)n(C)c2n1`, the inhibition is 70.3% (active).

As for `O=C(CCCn1c(SCC(=O)c2ccccc2)nc2ccccc2c1=O)NCC1CCCO1` (stereo unspecified), the inhibition was 91.9% (active). Regarding `CCCCCN1CC(O)=C(c2ccccc2)C1=N`, the inhibition is -11.3% (inactive). `Cc1ccc(C2=NN(C)c3nc4ccccc4n3C2)cc1`: the inhibition is 6.9% (inactive).

In the case of `COc1ccc(OC)c2[nH]c(=O)c(CCNC(=O)C(C)(C)C)cc12`, the inhibition was -7% (inactive).

For the compound `O=C(COc1ccc(/C=N/NS(=O)(=O)c2ccccc2)cc1)NCCc1ccccc1`, the inhibition was 5.3% (inactive). Take `O=S(=O)(c1ccc(Br)cc1)c1nc(-c2ccccc2)oc1NCc1cccnc1`: the inhibition was 17.3% (inactive). As to `ONC(=Nc1ccc(Cl)cc1)c1ccccc1Cl`, the inhibition is 40.4% (inactive). As for `CCCCC(CC)C(=O)Nc1ccc(Cl)cn1` (stereo unspecified), the inhibition is 7.6% (inactive).

With `CCCn1nnc2sc3c(c2c1=O)CCC(C)C3` (stereo unspecified), the inhibition is 10.3% (inactive). As for `CCN(CC)C(=O)CCC(=O)Nc1ccc(C(=O)OC)cc1`, the inhibition was 8.6% (inactive). The same measure for `O=C(CSC1=Nc2ccccc2C2=NC(CC(=O)NCc3ccco3)C(=O)N12)NCc1ccco1` (stereo unspecified): 65.1% (active); for `COc1ccc(N2CCN(CCNC(=O)c3nnc(Cc4c(F)cccc4Cl)o3)CC2)cc1`: 66.3% (active); for `COc1cc2cc(CN(CCN3CCCC3)C(=O)Nc3ccccc3Cl)c(=O)[nH]c2cc1OC`: 15% (inactive).

As for `Cn1cnc2c1c(=O)n(Cc1c(Cl)cccc1Cl)c(=O)n2C`, the inhibition was 32.6% (inactive). With `CCCN1Cc2cccc(C(=O)Nc3ccc(S(=O)(=O)N4CCCCCC4)cc3)c2C1=O`, the inhibition is 38% (inactive). Then `CC(=O)CCS(=O)(=O)c1ccc(C)c(C)c1`, with -62.6% (inactive); and `C=CCn1c(=N)n(CC(O)COc2ccc(OC)cc2)c2ccccc21` (stereo unspecified), with -0.2% (inactive); and `CCOC(=O)CSc1nc2c(sc(=S)n2CCc2ccccc2)c(=O)n1Cc1ccco1`, with 66.9% (active). For `Cc1nc(-c2ccccc2)sc1C(=O)/C=C/c1ccccc1`, the inhibition is 15.9% (inactive). With `CCOC(=O)c1cc2ccccc2nc1C`, the inhibition is -27.3% (inactive). As to `Cc1nc2ccc(S(=O)(=O)NCC(=O)NCCN3CCCCC3C)cc2s1` (stereo unspecified), the inhibition was 8.5% (inactive). As for `O=C(NCCN1C(=O)C2C3C=CC(C3)C2C1=O)Nc1ccccn1` (stereo unspecified), the inhibition was -16.2% (inactive).

As for `CN(CCC#N)c1ncnc2scc(-c3ccccc3)c12`, the inhibition is 19.4% (inactive). As to `CC(C)NC(=O)C(=O)NCCN1CCN(S(=O)(=O)c2ccc(Cl)cc2)CC1`, the inhibition was 20.7% (inactive). Consider `COc1cc(OC)c(-n2c(C)cc(C=O)c2C)cc1Cl`, for which the inhibition was 16.9% (inactive).

Regarding `CC(C)Nc1ncnc2c1nnn2Cc1ccccc1`, the inhibition is -0.4% (inactive).

Regarding `O=C(NC1CCc2ccccc21)C12CN(Cc3ccccc3)CC1C(c1cccc([N+](=O)[O-])c1)=NO2` (stereo unspecified), the inhibition is 42.7% (inactive). Then `O=C(Cc1ccc(S(=O)(=O)N2CCCC2)s1)NC1CCCCCC1`, with 35.1% (inactive). As for `O=C(CSCc1ccccc1Cl)NNC(=O)c1ccccc1`, the inhibition was -1.6% (inactive). With `Cc1ccc(-c2c3c(=O)n(C)c(=O)n(C)c3cn2-c2ccccc2O)cc1`, the inhibition is 43.7% (inactive).

With `CC(C)OCCCNC(=O)C1CC(=O)N(C2CCCCCCC2)C1` (stereo unspecified), the inhibition was -4.2% (inactive). With `Cc1ccccc1N1CC(c2nc3ccccc3[nH]2)CC1=O` (stereo unspecified), the inhibition is 29.8% (inactive). For `CSc1nnc(CNC(=O)c2ccccc2)n1-c1ccc(F)cc1`, the inhibition was -3.4% (inactive).

Regarding `NC(=NC(=O)c1ccccc1)C1=C(O)CCC1=O`, the inhibition was 0% (inactive). Then `CCCCc1nccn1CCn1ccnc1CCCC`, with -10.5% (inactive); and `CCc1ccc(NC(=O)CSc2nc3ccccc3c(=O)n2CCN2CCOCC2)cc1`, with 47.5% (inactive). The same measure for `O=C(NC1CCCCC1)n1c(=O)oc2cc(S(=O)(=O)N3CCCCC3)ccc21`: -56.7% (inactive). With `CCn1c(NC(=O)c2ccccc2)c(-c2cccs2)c(=O)c2ccccc21`, the inhibition was 86.7% (active). Turning to `CC(=O)Nc1ccc(S(=O)(=O)N2CCN(C3CCCCCCC3)CC2)cc1`, the inhibition was 40.3% (inactive). With `CCOC(=O)c1cc2sccc2n1Cc1ccc(C#N)cc1`, the inhibition is 96.7% (active).

As a reminder, the inhibition is the relative decrease from the control value, in per cent.

For the origin of these results see PubChem BioAssay AID777 (Sanford-Burnham Center for Chemical Genomics, 2007).
